TWEAK Fn14 block – inhibitors of TWEAK-Fn14 signaling, primary screen, luciferase reporter cells, uHTS; TWEAK-stimulated Fn14 reporter cells, luciferase luminescence, 8 h; inhibition, % at 10 µM; actives 2% (n = 360,000); AID 1159606, 2016; in the data active = inhibition above about 50%
iPSC survival up – enhancers of single-cell hiPSC survival, primary screen, ATPlite luminescence. survival enhancement, % at 20 µM. actives 0.044% (n = 360,000). 100% = ROCK inhibitor wells, 0% = DMSO; in the data active = survival enhancement above about 18%;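 note: cells exposed to compounds for 16 hours before the ATP read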
LGR2 inh – inhibitors of bursicon-induced LGR2 CRE-luciferase signal, primary screen, cell-based, HEK293, CRE-luciferase reporter, bursicon stimulation; Drosophila bursicon receptor LGR2 (rickets); bursicon-stimulated, 4 h; inhibition, % at 9.99 µM; actives 0.35% (n = 380,000);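 active = drop in luminescence signal, shown as inhibition above about 50% in the replicate tests, limit read from the data, passing the limit was not always enough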;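 note: agonist challenge used bursicon conditioned medium at about half maximal strength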
CF NFkB inh – inhibitors of PAF-induced NF-kB signaling, primary screen, cell-based, GFP fluorescence, uHTS; actives 0.86% (n = 360,000); inhibition, % at 5 µM; KKLEB NF-kB-GFP reporter, GFP fluorescence overnight; AID 588850, 2011;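 active = at least 50% inhibition at 5 µM, scaled per plate between neutral and stimulator controls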;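 note: PAF is a Pseudomonas aeruginosa culture filtrate used as stimulus; plate controls were PAF-stimulated DMSO wells for no effect and unstimulated DMSO wells for full effect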
HIF-2a block – HIF-2a reporter inhibitors, primary screen, luminescence, 786-0 RCC cells; inhibition, % at 18.8 µM; 786-0 RCC cells HIF-2a reporter, luciferase luminescence, overnight; AID 624352, 2012; actives 0.72% (n = 360,000);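 active = inhibition of the luminescence signal of 40% or more relative to plate controls, in a single-dose primary screen at 18.75 µM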
KKLEB tox – cytotoxicity in KKLEB CF airway cells, primary screen, cytotoxicity control for CF NF-kB inhibitor project, cell-based, uHTS, fluorescence assay plates | actives 0.36% (n = 360,000) | KKLEB CF airway cells viability, ATPlite luminescence, overnight; stronger effect = lower value; cells stimulated with P. aeruginosa culture filtrate | activity change (cytotoxicity), % at 5 µM;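 active = corrected activity change at or below -50% at 5 µM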
* marks the source's active call; other numbers are inactive results. This is a sample that favours compounds with a hit; in the whole collection about 2.3% have one here.

Screening CO[C@@H]1CN(C)C(=O)c2cc(NC(=O)c3cccc(Oc4ccccc4)c3)ccc2OC[C@H](C)NC[C@H]1C returned LGR2 inh -7.
`c1cnc2ccc(-c3ccc4ncccc4c3)cc2c1` gave TWEAK Fn14 block 6, iPSC survival up -1, LGR2 inh -12, CF NFkB inh 58*, HIF-2a block -56 and KKLEB tox -33.
Screening Cc1ccc2c(Cl)cc(Cl)c(O)c2n1 returned TWEAK Fn14 block 101*, iPSC survival up 0, LGR2 inh 11, CF NFkB inh 52*, HIF-2a block 6 and KKLEB tox -35.
N=c1n(Cc2ccccc2)c2ccccc2n1CC(O)COc1ccc(Cl)cc1Cl (configuration not stated) was read as TWEAK Fn14 block 29, iPSC survival up -4, LGR2 inh 101*, CF NFkB inh 16, HIF-2a block 7 and KKLEB tox -28.
Screening CC[n+]1cccc(-c2nc3ccccc3s2)c1 returned TWEAK Fn14 block 69*, iPSC survival up -2, LGR2 inh 15, CF NFkB inh -5, HIF-2a block 29 and KKLEB tox 1.
`C[C@H](CO)N1C[C@H](C)[C@@H](CN(C)Cc2ccc(Cl)c(Cl)c2)Oc2ccc(NS(=O)(=O)c3ccc(Cl)cc3)cc2C1=O` gave LGR2 inh 25.
Cc1ccc(S(=O)(=O)N[C@@H](Cc2ccccc2)C(=O)CCl)cc1 was read as TWEAK Fn14 block 66*, iPSC survival up -4, CF NFkB inh 72*, HIF-2a block -30 and KKLEB tox -13.
Cc1sc2ncnc(Sc3ccccc3C(=O)O)c2c1C was read as TWEAK Fn14 block 11, iPSC survival up 1, LGR2 inh 13, CF NFkB inh 15, HIF-2a block 7 and KKLEB tox -4.
For COc1ccc(/C=C2\SC(=S)N(CCC(=O)N3CCCCC3CCO)C2=O)cc1 (configuration not stated) the results were TWEAK Fn14 block 43, iPSC survival up 0, LGR2 inh 13, CF NFkB inh 6, HIF-2a block 58* and KKLEB tox 5.
`COc1ccc(S(=O)(=O)Nc2ccc3c(c2)C(=O)N([C@@H](C)CO)C[C@H](C)[C@@H](CN(C)C(=O)C2CCCCC2)OCCCC[C@H](C)O3)cc1` gave LGR2 inh 6.
Screening Oc1ccc(N=Nc2cccc(C(F)(F)F)c2)cc1C=Nc1ccc(N2CCOCC2)cc1 returned TWEAK Fn14 block 36, iPSC survival up -2, LGR2 inh 27, CF NFkB inh 78*, HIF-2a block -37 and KKLEB tox -9.
`COc1ccc(-c2sc3ccc(N4CCOCC4)cc3c2C#CCO)cc1` gave TWEAK Fn14 block 90*, iPSC survival up -2, LGR2 inh 32, CF NFkB inh 17, HIF-2a block -27 and KKLEB tox 0.
For COCC(=O)N1C[C@H]2[C@@H](c3ccccc31)[C@H](CO)N2C(=O)c1ccncc1 the results were LGR2 inh 9.
Cc1nc2c(-c3ccccc3)c(C)[nH]n2c(=O)c1Cc1ccccc1 was read as TWEAK Fn14 block 25, iPSC survival up 1, LGR2 inh -20, CF NFkB inh -9, HIF-2a block 9 and KKLEB tox 3.
Screening CC(C)C(=O)Nc1ccc2c(c1)C(=O)N(C)[C@@H]1CC[C@@H](CC(=O)NCc3ccc(F)cc3)O[C@@H]1CO2 returned LGR2 inh -2.
Screening Cc1ccc(O)c(N=Nc2ccccc2)n1 returned TWEAK Fn14 block 57*, iPSC survival up -4, LGR2 inh inconclusive, CF NFkB inh 1, HIF-2a block -187 and KKLEB tox -1.
Screening COc1cccc(CN2[C@@H]3CNC[C@H]2C3c2ccc(-c3ccc(C)cc3)cc2)c1 (some centres not stated) returned LGR2 inh -6.
`C[C@H]1CN([C@@H](C)CO)C(=O)c2cc(NS(=O)(=O)c3cn(C)cn3)ccc2O[C@@H]1CN(C)S(C)(=O)=O` gave LGR2 inh -7.
For CCOC(=O)COc1ccc2c(c1)C(=O)CC1(CCN(C(C)=O)CC1)O2 the results were TWEAK Fn14 block -4, iPSC survival up 2, LGR2 inh 2, CF NFkB inh 6, HIF-2a block 3 and KKLEB tox 7.
Cc1nc(-c2ccc(C(=O)Nc3ccc(F)cc3)cc2)cs1 was read as TWEAK Fn14 block 36, iPSC survival up -2, LGR2 inh -1, CF NFkB inh 8, HIF-2a block -223 and KKLEB tox -5.
N=c1oc2cc(O)ccc2cc1C(=O)Nc1nc2ccccc2s1 was read as TWEAK Fn14 block 53*, iPSC survival up -2, LGR2 inh -15, CF NFkB inh 6, HIF-2a block -202 and KKLEB tox -6.
For COc1ccccc1-n1c(=O)c(C#N)c(-c2ccc([N+](=O)[O-])cc2)c2cc(C(=O)c3cc(F)ccc3O)cnc21 the results were TWEAK Fn14 block 1, iPSC survival up -1, LGR2 inh -2, CF NFkB inh 10, HIF-2a block 15 and KKLEB tox -8.
Screening COC(=O)c1ccccc1NC(=O)c1ccc(COc2ccc(C)c(C)c2)o1 returned TWEAK Fn14 block 81*, iPSC survival up 4, CF NFkB inh 2, HIF-2a block -37 and KKLEB tox -7.
Cc1nc2ccc3nc(NC(=O)c4ccc5c(c4)OCCO5)sc3c2s1 was read as TWEAK Fn14 block -27, iPSC survival up 0, LGR2 inh -16, CF NFkB inh -1, HIF-2a block -82 and KKLEB tox 2.
Cc1ccc2c(COC(=O)C3=COCCO3)cc(=O)oc2c1 was read as TWEAK Fn14 block 81*, iPSC survival up 23*, CF NFkB inh 4, HIF-2a block -63 and KKLEB tox -14.
Screening Cc1ccc(-c2cc(N)n[nH]2)cc1 returned TWEAK Fn14 block 10, iPSC survival up -1, CF NFkB inh 9, HIF-2a block -74 and KKLEB tox -3.
Screening Cc1ccc(NC(=O)c2nc[nH]c2C(=O)NCCCCNC(=O)c2[nH]cnc2C(=O)Nc2ccc(C)cc2)cc1 returned TWEAK Fn14 block 5, iPSC survival up 0, LGR2 inh 2, CF NFkB inh 86*, HIF-2a block -4 and KKLEB tox -83*.
O=c1c2ccccc2sn1-c1ccc(Cl)cc1 was read as TWEAK Fn14 block 24, iPSC survival up -2, LGR2 inh -40, CF NFkB inh 64*, HIF-2a block -240 and KKLEB tox -10.

High-throughput results deposited in PubChem by several laboratories.
